Measured values as given in the supplement of paper PMC13380429.

Test system: Vero E6 infected with SARS-CoV-2
Test: inhibition of SARS-CoV-2 cytopathic effect; higher = more antiviral protection, active = above 15
Conditions: 48 h

Measured: inhibition of SARS-CoV-2 cytopathic effect

O=C1c2cccc(O)c2C(=O)c2c(O)cc(CO)cc21 [aloe-emodin]
inactive: 1 nM -3.13% | 8.33 nM -0.39% | 100 nM -0.52% | 833.33 nM -3% | 10000 nM -2.43%

NCC(O)c1ccc(O)cc1 (stereo not given) [octopamine]
inactive: 1 nM -3.66% | 8.33 nM -1.96% | 100 nM -2.91% | 833.33 nM -4.12% | 10000 nM 0.96%

CC(C)C[C@H](NC(=O)[C@@H](Cc1c[nH]c2ccccc12)NC(=O)[C@H](Cc1ccc(O)cc1)NC(=O)[C@H](CO)NC(=O)[C@H](Cc1c[nH]c2ccccc12)NC(=O)[C@H](Cc1c[nH]cn1)NC(=O)[C@@H]1CCC(=O)N1)C(=O)N[C@@H](CCCNC(=N)N)C(=O)N1CCC[C@H]1C(=O)NCC(N)=O [triptorelin]
inactive: 1 nM -0.4% | 8.33 nM 2.79% | 100 nM 1.66% | 833.33 nM 2.17% | 10000 nM 0.84%

CC(C)(C)S(=O)(=O)N[C@H]1CC[C@H](C(=O)Nc2ccc(C(F)(F)F)cn2)CC1 [velneperit]
inactive: 1 nM 2.37% | 8.33 nM -0.93% | 100 nM -0.23% | 833.33 nM -1.55% | 10000 nM -1.63%

Cc1ccc(S(=O)(=O)c2ccc([N+](=O)[O-])o2)cc1
inactive: 1 nM 0.14% | 8.33 nM 0.39% | 100 nM 2.55% | 833.33 nM 13.5% | 10000 nM -21.6%

C[C@H](Nc1ncnc2[nH]cnc12)c1cc2ccc(F)cc2nc1-c1ccccn1
inactive: 1 nM 0.375% | 8.33 nM 4.37% | 100 nM 4.2% | 833.33 nM 1.33% | 10000 nM -3.42%

COc1cccc2cc(-c3nc([C@H]4CC[C@H](C(=O)O)CC4)n4ncnc(N)c34)[nH]c12
inactive: 1 nM 0.22% | 8.33 nM 2.25% | 100 nM 4.58% | 833.33 nM -0.9% | 10000 nM -2.61%

Cn1nnnc1SCC1=C(C(=O)O)N2C(=O)[C@@H](NC(=O)[C@H](OC=O)c3ccccc3)[C@H]2SC1 [cefamandole-nafate]
inactive: 1 nM -1.93% | 8.33 nM -0.03% | 100 nM -2.69% | 833.33 nM -3.24% | 10000 nM -0.65%

NC(=O)c1nc(F)cnc1O [favipiravir]
inactive: 1 nM -4.88% | 8.33 nM -2.34% | 100 nM -0.79% | 833.33 nM 0.84% | 10000 nM -6.81%

OCc1cc([C@@H](O)CNCCCCCCOCCOCc2c(Cl)cccc2Cl)ccc1O [vilanterol]
inactive: 1 nM -1.65% | 8.33 nM -1.28% | 100 nM 0.86% | 833.33 nM -0.19% | 10000 nM -2.68%

O=C(CCCCCCNC(=O)c1cnc(N(c2ccccc2)c2ccccc2)nc1)NO
inactive: 1 nM -0.34% | 8.33 nM -1.04% | 100 nM 2.13% | 833.33 nM -4.05% | 10000 nM -10.5%

Cc1[nH]c2ccccc2c1CCNCc1ccc(/C=C/C(=O)NO)cc1 [panobinostat]
inactive: 1 nM -1% | 8.33 nM -0.99% | 100 nM -7.01% | 833.33 nM -13.3% | 10000 nM -14.4%

CC(C)(C)C(=O)/C(=N/c1ccc(Cl)cc1)NNc1ccc(Cl)cc1
inactive: 1 nM 1.8% | 8.33 nM -0.69% | 100 nM 1.03% | 833.33 nM 0.66% | 10000 nM -7%

O=C(O)C[C@H]1CC[C@H](c2ccc(-c3ccc(Nc4ccc(C(F)(F)F)nc4)cn3)cc2)CC1
inactive: 1 nM -1.27% | 8.33 nM 0.84% | 100 nM -0.93% | 833.33 nM -2.65% | 10000 nM 1.98%

Cc1ccc(S(=O)(=O)Cc2nc(-c3ccc(C(=O)NCc4cccnc4)cc3)oc2C)cc1
inactive: 1 nM -2.69% | 8.33 nM -2.16% | 100 nM -15.4% | 833.33 nM -19.2% | 10000 nM -16.4%

CC[N+](CC)(CC)CC(=O)Nc1c(C)cccc1C
inactive: 1 nM -1.18% | 8.33 nM -2.04% | 100 nM 0.02% | 833.33 nM 0.8% | 10000 nM -0.17%

CCn1cc(C(=O)O)c(=O)c2cnc(N3CCCC3)nc21 [piromidic-acid]
inactive: 1 nM -0.85% | 8.33 nM 1.01% | 100 nM 0.19% | 833.33 nM -0.21% | 10000 nM -1.75%

CN1Cc2ccccc2[C@@H]2c3cccc4[nH]cc(c34)C[C@H]21
inactive: 1 nM 0.05% | 8.33 nM 0.93% | 100 nM -1.06% | 833.33 nM 0.95% | 10000 nM 2.21%

COc1cc2c(cc1C(F)(F)F)N(C(=O)Nc1cc(F)cc(-c3cccnc3)c1)CC2
inactive: 1 nM 1.91% | 8.33 nM 2.35% | 100 nM 0.87% | 833.33 nM 2.32% | 10000 nM 2.45%

O=C(O)c1cc(O)c2c(c1)C(=O)c1cccc(O)c1C2=O [rhein]
inactive: 1 nM -0.32% | 8.33 nM -0.35% | 100 nM -3.51% | 833.33 nM -0.03% | 10000 nM -2.1%

Nc1c(S(=O)(=O)O)cc(Nc2cccc3ccccc23)c2c1C(=O)c1ccccc1C2=O
inactive: 1 nM -0.33% | 8.33 nM -0.72% | 100 nM -2.22% | 833.33 nM -1.16% | 10000 nM -4.63%

N#Cc1ccc(-c2ccc(S(=O)(=O)Nc3cccc(N)n3)cc2)cc1
inactive: 1 nM 0.14% | 8.33 nM 3.14% | 100 nM -0.56% | 833.33 nM 0.76% | 10000 nM 1.78%
